# In ChEMBL document CHEMBL3988442, “University of Dundee, Small-Polar-MMV Screening Library” (2021):
# Hit rate of the full screen: of about 69,000 compounds, about 950 (1.4%) showed an effect of 50% or more. Only a selection was taken, and strong results are over-represented in it overall.
# System: Mycobacterium tuberculosis
# Test: Cornell M. t heat shock assay; note: in the data most compounds retested in dose-response had high values
# Assay type: functional, organism-based
# Design: dose or concentration left out as unconfirmed
row,Structure (SMILES),Percent Effect
1,O=C(c1nc(Cc2c[nH]c3ccccc23)no1)N1CCCCC1,12.78%
2,FC1(F)CCN(Cc2ccncc2)CC12CCN(Cc1ccccn1)C2.O=C(O)C(F)(F)F.O=C(O)C(F)(F)F.O=C(O)C(F)(F)F (centres undefined),-15.56%
3,O=C(CN1CCCC(Cn2cncn2)C1)Nc1cccnc1 (centres undefined),9.071%
4,Cc1ccc(OCC(=O)N2CCCC(n3nc(C)nc3C)C2)cc1 (centres undefined),-13.19%
5,CCCS(=O)(=O)N1CC(=O)N(CCCc2ccccc2)CC(O)C1 (centres undefined),-29.16%
6,CN1CCOCC2(CCCN(C(=O)c3ccc(-n4cccc4)cc3)C2)C1.O=C(O)C(F)(F)F (centres undefined),-38%
7,CCN(CC)Cc1cn2c(n1)CN(C(=O)Cc1ccsc1)CC2.O=C(O)C(F)(F)F,-4.189%
8,N#Cc1ccc(N2CCC3(CC2)CC(N2CCOCC2)CO3)cc1.O=C(O)C(F)(F)F (centres undefined),25.96%
9,COc1ccccc1C(=O)N1CCOC2(CCCN(C(C)=O)C2)C1 (centres undefined),71.6%
10,CC(C)N(C)CC(=O)Nc1nccn1Cc1ccccc1Cl,70.24%
11,COCc1ncn2c1CN(C(=O)c1ccc3ccccc3n1)CC2.O=C(O)C(F)(F)F,-56.59%
12,O=S(=O)(CCO)CCc1ccccc1Cl,17.45%
13,O=C1N(Cc2ccc(F)cc2)CCCC12CCN(C1CCSCC1)C2 (centres undefined),56.84%
14,O=C(O)C(F)(F)F.O=C(O)C(F)(F)F.O=C1COC2(CCN(Cc3ccncc3)CC2)CN1,-17.34%
15,c1cnn(CCNCCCOc2ccc3c(c2)OCO3)c1,0.6427%
16,Cc1ccc(CN[C@@H]2COC[C@H]2Cc2cc(C)no2)cc1.O=C(O)CC(O)(CC(=O)O)C(=O)O,0.5554%
17,CCOc1ccc(Br)cc1C1CCCCN1.Cl (centres undefined),18.96%
18,CC(C)n1cnnc1CN(C)Cc1cnc(-c2ccccn2)nc1,32.7%
19,Cc1oncc1C(=O)N[C@@H]1CN(Cc2ccoc2)C[C@@H]2CCCO[C@@H]21.O=C(O)C(F)(F)F,44.61%
20,COCCNc1nc2c(c(NCCc3cccs3)n1)CCNCC2,55.02%
21,Cc1nc(-c2ccc(Cl)cc2)n(CC(=O)NC(C)C)c(=O)c1CCO,47.89%
22,Cc1ccc(C)c(-n2cc(CN3CCOCC3)c(-c3ccccc3)n2)c1,9.683%
23,CC(C)Cn1cncc1CNC(=O)c1cccc(CC2CCNCC2)c1,-17.32%
24,CN1CCc2nc(C3CCCN(C(=O)CC4CCCCC4)C3)ncc2C1 (centres undefined),-14.45%

row,Structure (SMILES),Percent Effect
1,O=C1CCNc2ncc(-c3ccc(Cl)cc3)cc2CN1C1CC1,53.07%
2,O=C(C1CCC1)N1C[C@@H]2CC[C@H](C1)N(S(=O)(=O)c1ccccc1)C2,-12.74%
3,Cc1ccc(C(CCNCCCN(C)C)C2CCOC(C)(C)C2)cc1.O=C(O)C(=O)O (centres undefined),-7.6%
4,COc1nn(C)c2c1CCCN(C(=O)c1cccc3cccnc13)C2.O=C(O)C(F)(F)F,-1.629%
5,O=C(O)C(F)(F)F.O=C(c1ccco1)N1CCCC2(CCN(c3nncs3)C2)C1 (centres undefined),42.37%
6,Cn1cccc1CN1CCc2ncnc(-c3cccnc3)c2CC1,-25.32%
7,COCCN1CCOCC12CCN(C(=O)c1cccnc1)CC2.O=C(O)C(F)(F)F,-43.19%
8,COCCn1c(-c2cccc(OC)c2)cnc1NC(=O)NCC(C)C,22.14%
9,Cc1ncc2c(n1)CCCC2NC(=O)c1cnn(Cc2ccccc2)c1 (centres undefined),-15.56%
10,CCC1COCCN1C(=O)NCc1nccn1Cc1ccccc1 (centres undefined),-21.62%
11,c1cnn(CCN2CCOC(Cn3cccn3)C2)c1 (centres undefined),-7.25%
12,O=C(O)C(F)(F)F.O=C(O)C(F)(F)F.O=C(O)C(F)(F)F.O=C1NC2(CCN(Cc3cccnc3)CC2)CC1c1cccnc1 (centres undefined),-25.56%
13,O=C(O)C(F)(F)F.O=C1N(CC2CC2)CCC12CCN(c1ncccn1)CC2,-22.74%
14,Cc1ccc(C(=O)N2CC(=O)N(Cc3ccco3)CC(O)C2)cc1 (centres undefined),34.47%
15,CN(C)C(=O)N1CCO[C@@H]2CC(COCc3cccnc3)C[C@H]21.O=C(O)C(F)(F)F (some centres undefined),17.51%
16,CC(C)Cc1cc(NC(=O)c2ccccn2)n(C)n1,64.59%
17,Cc1oncc1C(=O)N1CC[C@@H]2[C@@H]1CC(=O)N2Cc1cccnc1.O=C(O)C(F)(F)F,26.27%
18,CNC(=O)CN1CCC2(CCCN(CC3CCOC3)C2)CC1.O=C(O)C(F)(F)F.O=C(O)C(F)(F)F (centres undefined),3.829%
19,Cc1ccc(CN2Cc3nnn(C)c3C(COCC3CC3)C2)s1.O=C(O)C(F)(F)F (centres undefined),-11.83%
20,CC(C)Cn1cc(C(=O)NC2CCS(=O)(=O)C2)c2ccccc2c1=O (centres undefined),1.323%
21,COCC(=O)N1CCOCC2(CCN(Cc3cccs3)C2)C1.O=C(O)C(F)(F)F (centres undefined),-21.04%
22,N#Cc1cccnc1NCc1ccc(S(=O)(=O)NC2CC2)cc1,26.85%
23,COc1ccccc1[C@@H]1CN(Cc2ccc3nsnc3c2)C[C@H]1C(=O)O,-17.79%
24,O=C(O)C(F)(F)F.O=C(O)C(F)(F)F.O=C1N(c2cncnc2)CCC12CCCN(Cc1cccnc1)C2 (centres undefined),-18.13%

row,Structure (SMILES),Percent Effect
1,CN(C)C(=O)N1C[C@@H]2CC[C@H](C1)N(C(=O)c1cccc(N(C)C)c1)C2,-44.86%
2,CC(Nc1nc(-c2ccccc2)nc2c1CCNCC2)c1cccnc1 (centres undefined),73.2%
3,Cn1cnc2c1CCN(Cc1csc(-c3ccc(F)cc3)n1)C2,1.572%
4,CNC(=O)CN1CCOCC2(CCCN(Cc3ccsc3)C2)C1.O=C(O)C(F)(F)F.O=C(O)C(F)(F)F (centres undefined),-10.69%
5,c1ccc(-c2cc(CN3CCCC(Cn4cncn4)C3)on2)cc1 (centres undefined),-1.952%
6,Cl.NC1CCc2nc(-c3cccnc3)nc(Nc3ccc(F)cc3)c2C1 (centres undefined),99.91%
7,O=C(NCC1CC1)[C@H]1C[C@H]2OCC[C@H]2N(CCc2ccccc2)C1.O=C(O)C(F)(F)F,-0.2328%
8,CN1CCCN(C(=O)c2ccc3c(c2)nc(N2CCOCC2)n3C)CC1,98.19%
9,Nc1nc(CN2CCCCC2Cn2cncn2)nc2ccccc12 (centres undefined),-45.18%
10,CN(Cc1cccnc1)C1CC2(CCN(c3ccccn3)CC2)C1.O=C(O)C(F)(F)F.O=C(O)C(F)(F)F.O=C(O)C(F)(F)F,-2.81%
11,CSc1ccc(CNC2CCN(CCc3ccncc3)CC2)cc1,5.943%
12,Cc1c(CN2CCc3nc4sccc4c(=O)n3CC2)cnn1C.Cl,-11.07%
13,CCOC1COC2(CCN(Cc3cccc(F)c3)CC2)C1.O=C(O)C(F)(F)F (centres undefined),-9.066%
14,CC(C)c1ncc2c(n1)CN(Cc1noc(-c3ccccc3)n1)CC2,59.47%
15,COc1ncc(CN2CCCC(c3[nH]ncc3S(C)(=O)=O)C2)cn1 (centres undefined),-20.65%
16,COc1cc(C)sc1C(=O)NCCNc1ccccc1,57.16%
17,CCC(CN1CCCC1)NC(=O)C1(c2cccc(F)c2)CC1.O=C(O)CC(O)(CC(=O)O)C(=O)O (centres undefined),-3.287%
18,COCCN1CCC2(CC1)C(=O)Nc1ccc(C(=O)NC(C)C)cc12.O=C(O)C(F)(F)F,-30.6%
19,CCc1nc(C)c(CN2CCOC(Cc3cccc4ccccc34)C2)[nH]1 (centres undefined),8.588%
20,COCC(C)NCc1nc(-c2ccc(C)cc2)c(-c2ccccn2)[nH]1 (centres undefined),76.34%
21,Cc1cc(NCCNc2cccnc2)nc(N)n1,-13.91%
22,Cc1ccc2c(c1)CCC2NCc1c(C)nn(C)c1N1CCOCC1.Cl (centres undefined),-16.61%
23,CC(=O)c1cc(CN2C[C@H]3CC[C@@H]2CN(S(C)(=O)=O)C3)cs1,74.41%
24,O=C1C(CS(=O)(=O)Nc2ccccc2)=NC(=O)n2cccc21,-27.85%

row,Structure (SMILES),Percent Effect
1,Cc1nn(C)cc1-c1cncn1CCc1ccc2c(c1)OCCO2.Cl,-2.438%
2,CN(C)S(=O)(=O)N1CCO[C@H]2[C@H](Oc3cccnc3)CC[C@@H]21.O=C(O)C(F)(F)F,-23.12%
3,O=C(c1ccco1)N1C(CN2CCOCC2)[C@]2(O)CC[C@H]1CC2 (some centres undefined),30.59%
4,O=C1CN(C(=O)c2ccc(Cl)cc2)CC(O)CN1Cc1cccs1 (centres undefined),16.61%
5,CCc1n[nH]c(C2CN(Cc3ncc(CC)o3)CCO2)n1 (centres undefined),-30.6%
6,Cc1ncsc1C(=O)NCc1ccnc(OCC(F)(F)F)c1,-36.25%
7,O=C(C1NCCc2[nH]cnc21)N1CCC2(CC1)CNc1ccccc12 (centres undefined),80.65%
8,CS(=O)(=O)CC(=O)NCC1OCCc2cn(CC3CC3)nc21 (centres undefined),11.68%
9,CCCn1cc(-c2ccnc(NC3CCCc4ccccc43)n2)c(C)n1 (centres undefined),98%
10,CN1CC(=O)N(c2cccc(F)c2)CC12CCN(Cc1cnn(C)c1)C2.O=C(O)C(F)(F)F.O=C(O)C(F)(F)F (centres undefined),-4.947%
11,O=C(Cc1c[nH]c2ccccc12)N1CCN(C(=O)c2ccoc2)CC1,3.224%
12,CC(=O)N1N=C(c2ccccc2)OC1C(=O)NCCc1ccc(Cl)cc1 (centres undefined),7.805%
13,Cc1cnn(CC2CCCCN2CC(=O)Nc2c(C)n[nH]c2C)c1 (centres undefined),-5.895%
14,CNC(=O)c1cccc(CNC(C)c2cc(Cl)ccc2OC)c1 (centres undefined),-13.72%
15,CCCc1cncnc1N1CCC(NCc2ccncc2)CC1,4.573%
16,CCn1ccc(-c2cc(NCCCOc3cccc(C)c3)nc(C)n2)n1,104.2%
17,COc1c(CNC(c2ccccc2F)c2nccn2C)c(C)nn1C (centres undefined),-25.27%
18,CCN1CC[C@@H]2OC[C@H](C(=O)NCc3cccs3)C[C@@H]2C1,64.41%
19,I.c1cc2c(cc1C1(CNC3=NCCN3)CCCC1)OCCO2,-5.173%
20,CCCc1nc(N2CCCCCC2)c2c(n1)c(C)nn2CC,50.35%
21,O=C(Nc1nccs1)c1csc(NC2CCCC2)n1,106.3%
22,c1ccc(-c2nc3c(c(NCCc4c[nH]cn4)n2)CCNC3)cc1,103.9%
